Screening results as filed in PubChem.
RE007 growth inh: less growth of the S. pombe RE007 Vpr strain; S. pombe RE007 Vpr strain, BacTiter-Glo ATP luminescence, 24 h; Potency, µM (highest dose often 92.2 µM), for the others: top-dose activity change, negative = less growth, usual class: inhibitors; 360,000 compounds, 0.21% hits; AID 651644; active means well fitted falling curve with a large enough effect; inconclusive means small, poorly fitted or top-dose-only effect; inactive means no such curve, though single readings can be large or run the other way; further: nearly all actives have a fitted effect of over 50% in size
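Fission yeast RE007 carrying one integrated HIV-1 vpr copy, seeded at OD 0.01 in PMG+AL medium with 23 nL pinned compound. Grown 24 h at 30 degrees; viability read by BacTiter-Glo luminescence after 5 min.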
AmpC no deterg: inhibitors of E. coli AmpC beta-lactamase without detergent. P00811. AmpC nitrocefin hydrolysis, absorbance 480 nm, 0.0001% Triton. Potency, µM (highest dose often 57.1 µM), for the others: at the highest dose activity change, negative = inhibition, actives largely listed as inhibitors. 330,000 compounds, 0.52% hits. AID 485341;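 further: plate controls were no compound for no effect and no enzyme for full effect; nearly all actives have a fitted effect of over 20% in size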
Target sequence (P00811 whole entry, looked up): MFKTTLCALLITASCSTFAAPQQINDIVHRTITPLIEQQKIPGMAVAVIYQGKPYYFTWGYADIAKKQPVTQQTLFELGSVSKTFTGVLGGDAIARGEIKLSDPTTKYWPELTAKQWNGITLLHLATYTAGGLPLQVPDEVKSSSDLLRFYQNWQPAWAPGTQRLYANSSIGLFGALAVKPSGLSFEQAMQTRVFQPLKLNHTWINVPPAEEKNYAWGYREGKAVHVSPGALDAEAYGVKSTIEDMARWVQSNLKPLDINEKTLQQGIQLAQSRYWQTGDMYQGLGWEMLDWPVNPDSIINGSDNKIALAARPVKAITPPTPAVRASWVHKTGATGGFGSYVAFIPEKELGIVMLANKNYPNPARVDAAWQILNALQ
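AmpC (5.3 nM in the dispensed reagent) in 20 mM phosphate pH 7.0 with 0.01% (detergent screen) or 0.0001% Triton X-100 was preincubated with compounds for 15 min at room temperature. Nitrocefin was then added from an 800 uM solution, and hydrolysis was followed at 480 nm.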
AmpC inh detg: inhibitors of E. coli AmpC beta-lactamase with detergent. P00811. AmpC hydrolysis of nitrocefin, absorbance 480 nm, 0.01% Triton. Potency, µM (highest dose often 114 µM), without a hit: top-dose activity change, negative = inhibition, most hits filed as inhibitors. 370,000 compounds, 0.041% hits;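 further: 0% = no-compound wells and -100% = no-enzyme wells; nearly all actives have a fitted effect of over 25% in size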
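AmpC (5.3 nM in the dispensed reagent) in 20 mM phosphate pH 7.0 with 0.01% (detergent screen) or 0.0001% Triton X-100 was preincubated with compounds for 15 min at room temperature. Nitrocefin was then added from an 800 uM solution, and hydrolysis was followed at 480 nm.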
AMA1-RON2 inh: inhibitors of Plasmodium falciparum AMA1-RON2 interaction; AlphaScreen AMA1-biotinylated RON2 peptide binding; Potency, µM (top dose mostly 58.2 µM), for the others: at the highest dose activity change, negative = inhibition, hits mostly inhibitors; 360,000 compounds, 0.2% hits;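 further: 0% = vehicle wells and -100% = peptide control; nearly all actives have a fitted effect of over 45% in size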
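AMA1 (3D7) with his tag at 25 nM final met compounds first, then biotinylated RON2 peptide at 25 nM; detection used donor plus acceptor beads, 10 µg/mL apiece, read by AlphaScreen after 30 min at room temperature.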
Numbers without * were called inactive; ? = inconclusive; nt = not tested or not shown; [ ] = dose if it differs, or a comment. An excerpt weighted towards active compounds, which were near 0.79% of everything screened. Unless noted, the call rests on the fitted dose curve; in most records, active means well fitted curve in the direction sought with a large enough effect; inconclusive means small, poorly fitted or top-dose-only effect, or another doubt; inactive means no such curve, though single readings can be large; an effect the other way counts as inactive or inconclusive. Unless noted, on the % scale 0 is the no-effect control and ±100 the full control effect; potency means the concentration at half of the fitted maximal effect.

SMILES | RE007 growth inh | AmpC no deterg | AmpC inh detg | AMA1-RON2 inh
Cc1cc(C)nc(Nc2ncc(O)n2-c2ccc(C)c(Cl)c2)n1 | ? | 0.32µM* | -2% | 30%
COc1ccc(OC)c(NC(=O)CCN2CCN(c3ccccc3F)CC2)c1 | 21% | 59% | -7% | -22%
COc1cccc(-c2cc(C(F)(F)F)nc(NCCc3ccccc3)n2)c1 | nt | nt | 12% | nt
CC(C)c1ccccc1NC(=O)Cn1c(/C=C/c2ccccc2)nc2ccccc21 | 12% | -45% | -7% | -1%
NS(=O)(=O)c1ccc(O)c(N2C(=O)c3cccc4c(C(=O)c5ccccc5)ccc(c34)C2=O)c1 | nt | 10µM* | -6% | nt
Cc1ccc(N2C(=O)CC(Sc3ccccc3C(=O)O)C2=O)cc1C (configuration not stated) | 14µM* | -30% | 7% | 21%
Cc1ccc(N2C(=O)C3C4C=CC(CNC(=S)N5CCN(c6cccc(C)c6)C(C)C5)(O4)C3C2=O)cc1 (configuration not stated) | 2µM* | -6% | -2% | 15%
CCOc1ccc(C(C)C)cc1S(=O)(=O)Nc1cccc(-c2ccc(N3CCOCC3)nn2)c1 | nt | nt | 14% | nt
Oc1ccc(C2C(c3ccccc3)=NN=C(c3ccc(Cl)cc3)N2O)c(O)c1 (configuration not stated) | 3% | 25µM* | ? | 6%
Fc1ccc(C2=NNC(=NCc3ccccc3)SC2)cc1F | 10% | 18µM* | 0% | 22%
Cc1cc(C)c2c(=O)n(CC(=O)Nc3ccc(Cl)cc3)sc2n1 | -5% | ? | -13% | 16%
COc1cc(/C=N/n2cc(-c3ccccc3)[nH]c2=S)cc(OC)c1O | 18% | -32% | -8% | 67%
CCOC(=O)C/C(C)=N/NC(=O)CN(c1ccc(Br)cc1)S(=O)(=O)c1ccccc1 | 9% | 22µM* | -1% | 84%
Cc1ccc(NC(=O)c2cc(C)n(-c3cccc(C)c3)c2C)cc1 | -6% | 16µM* | 2% | ?
CCN(C(=O)CSc1nc(-c2ccc(C(C)C)cc2)no1)c1ccccc1 | nt | nt | -3% | nt
CN(C)c1ccc(C(=O)Nc2cccc(S(=O)(=O)N3CCCC3)c2)cc1 | 9% | 28µM* | -15% | 1%
O=c1cc(N2CCN(c3ccc(F)cc3)CC2)[nH]c(=O)n1Cc1ccc(F)cc1 | 4% | 25µM* | -12% | -4%
CC1CCCCN1c1nnc(NC(=O)c2cc(-c3ccc(Br)cc3)on2)s1 (configuration not stated) | -5% | 40µM* | ? | 109%
CCCC(=O)OCCNc1cc(Sc2nc3ccccc3[nH]2)c2nonc2c1[N+](=O)[O-] | -5% | 13µM* | ? | -25%
COc1ccc2c(c1)-c1c(sn(-c3ccc(OC)c(OC)c3)c1=S)C(C)(C)N2 | 0% | 2% | ? | ?
Cc1ccc(S(=O)(=O)c2cc(OC(=O)c3ccco3)ccc2OC(=O)c2ccco2)cc1 | 18% | 13µM* | -21% | -12%
Cc1ccc(OCC(=O)N(Cc2ccco2)Cc2ccc(C)o2)cc1 | nt | nt | 17% | nt
COc1ccc(-c2cnc(C)o2)cc1S(=O)(=O)Nc1ccc(NC(C)=O)cc1 | nt | nt | 11% | nt
COCCCNC(=O)CC1Oc2ccccc2NC1=O (configuration not stated) | -9% | 10µM* | ? | 20%
CCC(=O)OCCNc1cc(SCCC(=O)OC)c2nonc2c1[N+](=O)[O-] | -11% | -4% | -8% | 2%
SMILES | RE007 growth inh | AmpC no deterg | AmpC inh detg | AMA1-RON2 inh
CC1CCN(S(=O)(=O)c2ccc3c(c2)N(CC(=O)NC(C)C)C(=O)CO3)CC1 | nt | nt | -2% | nt
CC(C)n1c(=O)c(C=Nc2ccc(S(N)(=O)=O)cc2)c(O)n(Cc2ccco2)c1=O | -9% | 22µM* | -9% | 0%
O=C(CN1CCCCC1)Nc1cccc(-n2cnnn2)c1 | -8% | 0.14µM* | 1% | -1%
CC(=O)c1ccc(NC(=O)c2nc(-c3ccccc3)n(-c3ccc(C)cc3)n2)cc1 | nt | nt | -3% | nt
COc1cc(C(O)c2nc(-c3ccc(N(C)C)cc3)cs2)ccc1F (configuration not stated) | -7% | nt | nt | 20µM*
FC(F)(F)C1=Nc2cccc3cccc(c23)N1 | -3% | 8.9µM* | ? | ?
CCOC(=O)N1CCC(NC(=O)CN2C(=O)CSc3ncccc32)CC1 | -1% | 28µM* | 8% | 2%
O=[N+]([O-])c1ccc(/C=N/N2CCN(Cc3ccccc3)CC2)cc1 | -28% | -12% | -2% | 25µM*
Cc1ccc(CCNC(=O)c2cnc3c(-c4ccc(F)cc4)c(C)nn3c2C)cc1 | nt | nt | 12% | nt
CCSc1nnc([C@H](Cc2ccccc2)NC(=O)OC(C)(C)C)o1 | -3% | 3% | 1% | 12%
COc1cccc(-n2c(=O)c3c(C)c(C(=O)N(C)C)sc3n(CC(=O)Nc3ccc(C)cc3Cl)c2=O)c1 | nt | nt | -5% | nt
O=C(NCC1(c2ccccc2)CCCC1)C(=O)Nc1cccc(C(F)(F)F)c1 | nt | nt | 24% | nt
CC1C/C(=C/c2ccccn2)C(=O)/C(=C/c2ccccn2)C1 (configuration not stated) | 63µM* | 16% | -7% | 4%
O=C1c2ccccc2C(=O)C1(c1ccccc1)N1CCN(c2cccc(Cl)c2)CC1 | nt | nt | -6% | nt
CCn1c(C)nc2cc(C(=O)N/N=C/c3cccc(OC)c3O)ccc21 | -15% | 13% | 2% | 72%
Cc1ccc(C(=O)NCC(c2ccc3c(c2)OCO3)N2CCOCC2)cc1C (configuration not stated) | nt | nt | 2% | nt
N#CC1(NC(=O)Cn2ncc(Cl)c(Cl)c2=O)CCCCC1 | 27% | 25µM* | -13% | 2%
Oc1ccc(/C=N/n2cc(-c3ccccc3)[nH]c2=S)cc1 | 1% | 32µM* | ? | 92%
O=C(CNCc1cccs1)Nc1ccc(N2CCCCCC2)cc1 | 15% | 7% | -3% | 35µM*
Cc1cc2c(c(=O)n1Cc1ccccc1)C1O[C@](c3ccsc3)(Cc3cc(C#N)ccc31)O2 | nt | -42%[11.4 µM] | -8%[22.9 µM] | nt
CC1CCCCN1C(=O)c1cc(-c2ccc(Br)cc2)on1 (configuration not stated) | nt | nt | 23% | nt
Cc1cc(Nc2cc(F)ccc2C)n2ncnc2n1 | 4% | 28µM* | -4% | -2%
O=C(Oc1cccc2cccnc12)c1ccc(Br)o1 | -8% | -6% | -11% | 14%
O=[N+]([O-])c1ccccc1/C=N\N1CCN(Cc2ccccc2Cl)CC1 | 4% | -18% | ? | 20µM*
O=C(O)COc1ccccc1-c1nc(-c2ccccc2)c(-c2ccccc2)[nH]1 | 5% | 3.2µM* | -3% | -8%
Cc1ccc(S(=O)(=O)N2CC=C(c3c(C)n(C)c4ccccc34)CC2)cc1 | -1% | -17% | -5% | -12%
CCCCC(CC)CNC(=O)CCCc1nnc2n(CCC)c(=O)c3sccc3n12 (configuration not stated) | nt | nt | 2% | nt
